From PubChem BioAssay AID488839 (Broad Institute, 2010)
Among all 330,000 compounds or so, about 35 (0.01%) were called active.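 How the source made its calls: active means highest replicate inhibition of at least 50% and at least 75% of replicates reaching 50%; inconclusive means only one of the two criteria met; inactive means both criteria failed.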 The list is a sample of the results.

target: Cyclin-dependent kinase 5 (Homo sapiens) + Cyclin-dependent kinase 5 activator 1 (Homo sapiens) (UniProt Q00535+Q15078); experiment: inhibitors of human CDK5/p35 kinase, primary screen, biochemical, single concentration (AID 488839); settings: Recombinant CDK5/p35, ADP-Glo luminescence, 60 min; at 10 µM; hits give high values;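 further: plate controls were DMSO neutral control for no effect and GW8510 at 10 µM for full effect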
Sequence (Q00535 whole entry, looked up): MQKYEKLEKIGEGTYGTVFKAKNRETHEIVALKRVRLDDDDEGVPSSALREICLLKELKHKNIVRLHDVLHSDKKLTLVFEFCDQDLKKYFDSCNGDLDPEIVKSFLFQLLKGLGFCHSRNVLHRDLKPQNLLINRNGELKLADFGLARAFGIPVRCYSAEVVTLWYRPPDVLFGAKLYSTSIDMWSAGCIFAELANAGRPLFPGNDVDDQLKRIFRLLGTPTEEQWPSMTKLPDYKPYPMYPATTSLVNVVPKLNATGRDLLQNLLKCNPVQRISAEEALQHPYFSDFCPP
Sequence (Q15078 whole entry, looked up): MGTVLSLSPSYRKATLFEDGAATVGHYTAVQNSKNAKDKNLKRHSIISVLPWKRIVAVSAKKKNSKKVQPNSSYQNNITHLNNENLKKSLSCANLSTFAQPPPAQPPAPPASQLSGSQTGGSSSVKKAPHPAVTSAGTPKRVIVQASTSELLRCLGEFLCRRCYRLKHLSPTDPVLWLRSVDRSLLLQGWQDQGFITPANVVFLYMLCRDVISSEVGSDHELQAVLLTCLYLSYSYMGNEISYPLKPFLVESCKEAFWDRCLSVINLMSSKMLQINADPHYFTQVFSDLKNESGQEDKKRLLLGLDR

| Structure (SMILES) | inhibition |
| --- | --- |
| CC(C)[C@@H](C(=O)O)N(Cc1cccc(CN([C@H](C(=O)O)C(C)C)S(C)(=O)=O)c1)S(C)(=O)=O | -2.67% (inactive) |
| Cc1cc(-c2csc(N)n2)c(C)n1-c1ccccc1 | 0.604% (inactive) |
| CCCN1C2=C(C(=O)CCC2)C(c2ccc(O)c(Br)c2)C2=C1CCCC2=O | 2.42% (inactive) |
| CC(Oc1cccc(Cl)c1)C(=O)Nc1ccc(S(=O)(=O)Nc2ncccn2)cc1 (centres undefined) | -1.05% (inactive) |
| COc1cc(OC)cc(-c2c(C#Cc3ccsc3)c3cc(-c4ccc(OC)cc4F)ccc3n2C)c1 | 2.95% (inactive) |
| O=C1COc2ccc(S(=O)(=O)NCCc3ccc(Cl)cc3)cc2N1 | -4.51% (inactive) |
| Cc1cccc(N2O[C@H]3C=CC2CCCC3)n1 | -0.772% (inactive) |
| NS(=O)(=O)c1ccc(CCNC(=O)NC2CCCCC2)cc1 | -0.391% (inactive) |
| COc1cc(OC)c(C2=NOC(C(=O)Nc3c(C)n(C)n(-c4ccccc4)c3=O)C2)cc1Cl (centres undefined) | -0.625% (inactive) |
| CCCCc1ccc(S(N)(=O)=O)cc1 | 0.729% (inactive) |
| COc1ccc2c(c1)C=CC1(O2)N(CCO)c2ccccc2C1(C)C (centres undefined) | 1.4% (inactive) |
| CC(/C=C/C1(O)C(C)CC(=O)CC1(C)C)OC1OC(CO)C(O)C(O)C1O (centres undefined) | -0.525% (inactive) |
| Cc1ccc(C(=O)N/C(=C/c2ccco2)C(=O)NCCc2c[nH]c3ccccc23)cc1C | 2.98% (inactive) |
| CCOc1ccc(C(=O)NCC(=O)N2CCN(c3ccc(C(F)(F)F)cn3)CC2)cc1 | -6.9% (inactive) |
| COc1ccccc1OCCNC(=O)C(CCSC)NC(=O)COc1ccccc1 (centres undefined) | 1.86% (inactive) |
| O=C(C1CCCO1)N(Cc1ccccc1)c1ccccc1 (centres undefined) | -1.15% (inactive) |
| O=C(Nc1ccn(CCCNCc2ccc3[nH]ccc3c2)c(=O)n1)OCc1ccccc1 | 1.87% (inactive) |
| O=C(CNC(=O)c1ccc2ccccc2c1)Nc1ncccc1O | -1.57% (inactive) |
| COc1cc(C2/C(=C(\O)c3ccc4c(c3)CC(C)O4)C(=O)C(=O)N2c2nnc(C)s2)cc(OC)c1OC (centres undefined) | -1.78% (inactive) |
| COc1cc(S(=O)(=O)N2CCOCC2)ccc1NC(=O)COc1ccc(N(C)S(=O)(=O)c2ccc(C)cc2)cc1 | -0.554% (inactive) |
| O=S(=O)(NCc1ccccc1Cl)c1cnc[nH]1 | 0.727% (inactive) |
| O=C(OCC(=O)N1CCN(C(=O)c2ccco2)CC1)c1c(Cl)cccc1Cl | 0.768% (inactive) |

| Structure (SMILES) | inhibition |
| --- | --- |
| O=c1c2ccccc2ncn1CCc1ccncc1 | 1.49% (inactive) |
| CCOc1ccc(S(=O)(=O)N/N=C(\C)c2ccc(Cl)c(Cl)c2Cl)cc1 | 1.98% (inactive) |
| CN(C)C1=NC[C@H](Cc2ccccc2)N1CCc1ccc(F)cc1 | 0.95% (inactive) |
| O=S(=O)(/N=C(/Nc1ccccc1)c1ccccc1)c1cccs1 | 0.387% (inactive) |
| OCc1nc(CO)n(Cc2ccccc2)n1 | -0.111% (inactive) |
| COc1ccc(CCNC(=O)C(=O)NCC2OCCN2S(=O)(=O)c2ccc(OC)c(C)c2)cc1 (centres undefined) | 1.39% (inactive) |
| O=C(OCC(=O)N1CCCC1)c1ccc(Cl)nc1 | 1.02% (inactive) |
| CCCCC(=O)Nc1nnc(S(=O)(=O)N(C)Cc2ccco2)s1 | 1.6% (inactive) |
| CCn1cc(CN2CCCC(CNS(=O)(=O)Cc3ccccc3)C2)cn1 (centres undefined) | 0.0333% (inactive) |
| CCc1[nH]nc(C(=O)N2CCCC(CNS(=O)(=O)c3cccs3)C2)c1C (centres undefined) | 0.235% (inactive) |
| CCN1C(=O)CS/C1=N\c1nccs1 | 0.817% (inactive) |
| O=C(c1cccs1)C1C(c2ccc(Br)cc2)NC(=S)NC1(O)C(F)(F)F (centres undefined) | 1.75% (inactive) |
| CCc1ccc(-c2cc(C(=O)NN3CCN(C)CC3)c3ccccc3n2)cc1 | 2.52% (inactive) |
| Cc1oc(C(N)=O)cc1COc1ccc(C(N)=O)cc1 | 1.55% (inactive) |
| O=C(CNCc1ccc(F)cc1)Nc1ccccc1-c1ccccc1 | 0.549% (inactive) |
| S=C(NCC1CCCO1)N1CCN(c2ccc(Cl)c(Cl)c2)CC1 (centres undefined) | -0.238% (inactive) |
| COc1ccc(-c2nc3n(c2Br)CCC3)cc1 | 1.75% (inactive) |
| O=C(Nc1cccc(Cl)c1)Nc1ccccc1NS(=O)(=O)c1cccs1 | -1.4% (inactive) |
| COc1ccccc1CNC(=O)COC(=O)c1cccs1 | 0.781% (inactive) |
| COC(C[C@@H](O)C[C@@H](O)[C@H](C)OCc1ccccc1)OC | -0.836% (inactive) |
| N#Cc1ccccc1Sc1ccccc1C(=O)OCC(=O)NC1CCCCC1 | -1.96% (inactive) |
| O=C(CN(C(=O)c1nsc(Cl)c1Cl)c1cccc(F)c1)NC1CCCC1 | 0.211% (inactive) |

| Structure (SMILES) | inhibition |
| --- | --- |
| NC1=NC(=O)C2(COC(c3ccccc3Cl)OC2)S1 (centres undefined) | 0.407% (inactive) |
| Cn1c(=O)c([N+](=O)[O-])c(Oc2ccccc2)c2ccccc21 | 3.54% (inactive) |
| COc1cc(CNCc2cccs2)cc(Br)c1OC | -3.09% (inactive) |
| O=S1(=O)CSCS(=O)(=O)C1 | -3.39% (inactive) |
| Cc1nn(C)c(C)c1C(C)NC(=O)c1ccc(OC2CCN(Cc3ccccn3)CC2)cc1 (centres undefined) | -0.745% (inactive) |
| Cc1cccc(N(Cc2ccccc2)C(=O)c2cc(S(=O)(=O)N3CCOCC3)ccc2F)c1 | -2.98% (inactive) |
| CCCCNC(=O)N(O)C1N(/N=C/c2ccc(N(C)C)cc2)C(=S)SC1(C)C (centres undefined) | -0.992% (inactive) |
| Cc1ccc(-c2csc(N(Cc3ccco3)C(=O)c3cccs3)n2)cc1 | 0.457% (inactive) |
| c1cc(-n2cnnn2)ccc1NC1=NCCC1 | -1.51% (inactive) |
| CCc1ccccc1N(CC(=O)N1CCN(c2ccccc2F)CC1)S(C)(=O)=O | 0.372% (inactive) |
| O=C(CCn1c(=S)[nH]c2cc3c(cc2c1=O)OCO3)NCc1ccc(Cl)cc1 | 1.02% (inactive) |
| Cc1cccc(C)c1NC1=NC(=S)N(c2ccc(N(C)C)cc2)C1(C)C | -0.0411% (inactive) |
| COC(=O)c1sc(C(F)(F)F)c(-c2ccccc2)c1S(=O)(=O)N(C)C | -0.853% (inactive) |
| CCOC(=O)c1nc(-c2ccc3c(c2)OCO3)[nH]c1C | -1.03% (inactive) |
| CC(=O)NC(CC(=O)Nc1nc(-c2ccccc2)c(C(C)=O)s1)c1ccccc1 (centres undefined) | 0.222% (inactive) |
| CON(C)S(=O)(=O)c1ccc2c(c1)NC(=O)C1CCCN21 (centres undefined) | -2.05% (inactive) |
| Cc1ccc(OCCCCc2c(C)n[nH]c2C)cc1 | 0.0918% (inactive) |
| COC(=O)c1cc(S(=O)(=O)Nc2ccc(C)c(F)c2)c[nH]1 | 1.29% (inactive) |
| O=c1cc(Cl)c2ccccc2n1-c1ccccc1 | -0.318% (inactive) |
| COc1ccc(C(=O)N2CCN(c3ccc(C(C)=O)cc3F)CC2)cc1S(=O)(=O)NC1CC1 | 0.384% (inactive) |
| COc1ccc(C(C)NC(=S)NC2CCCCC2)cc1OC (centres undefined) | -2.83% (inactive) |
| CCOc1ccccc1NC(=O)COc1ccc(S(=O)(=O)N2CCCC2)cc1 | -0.338% (inactive) |

| Structure (SMILES) | inhibition |
| --- | --- |
| COc1ccc(CCNC(=O)CCc2cn(C)c3ccccc23)c(OC)c1 | 1.21% (inactive) |
| COc1ccc(-c2nc(CN3CCN(c4ncccn4)CC3)c(C)o2)cc1C | 0.124% (inactive) |
| COc1ccc(S(=O)(=O)N(CCCN2CCCC2=O)Cc2cc3c(C)ccc(C)c3[nH]c2=O)cc1 | -2.49% (inactive) |
| CCCCN(CC(=O)Nc1cccc(S(=O)(=O)N2CCCC2)c1)Cc1nc2ccccc2c(=O)[nH]1 | 0.255% (inactive) |
| C=CCn1c(-c2ccccc2OCC)n[nH]c1=S | -0.312% (inactive) |
| Cc1ccc(NC2CCCN(C(=O)CCc3cn[nH]c3)C2)cc1C (centres undefined) | 0.302% (inactive) |
| CCCNC(=O)NCc1ccc(N2CCCC2=O)cc1 | -1.59% (inactive) |
| Cc1nn(-c2ccccc2)c(CC(C)(C)C(=O)O)c1C(=O)O | 0.362% (inactive) |
| O=C1c2ccccc2C(O)N1Cc1ccccc1Cl (centres undefined) | -1.45% (inactive) |
| Cc1cccc(-n2c(SCC(=O)Nc3cccc(S(=O)(=O)NC4=NCCCCC4)c3)nc3ccccc3c2=O)c1C | 0.0416% (inactive) |
| CN(C(=O)CC1C(=O)NCCN1Cc1ccc2ccccc2c1)C1CCOCC1 (centres undefined) | 0.878% (inactive) |
| COc1ccc(C(C)NC(=O)C2CCCC2)cc1 (centres undefined) | -1.29% (inactive) |
| O=C(NCCc1nnc2ccc(SCC(=O)N3CCOCC3)nn12)c1ccccc1 | -3.67% (inactive) |
| CCOC(=O)c1cnc2ccc(F)cc2c1Nc1ccc2c(c1)OCCO2 | -0.0856% (inactive) |
| Cc1ccc(NS(=O)(=O)c2c(C)[nH]c(=O)[nH]c2=O)cc1C | -1.59% (inactive) |
| CC1CCCCC1NCC(=O)Nc1ccccc1C(=O)Nc1ccccc1 (centres undefined) | -1.88% (inactive) |
| COCCn1c(SC(C)C(=O)NC2CC2)nnc1-c1cccc(C)c1 (centres undefined) | -7.75% (inactive) |
| COCC(C)n1c(C)cc(C(=O)COc2ccc(C)nc2[N+](=O)[O-])c1C (centres undefined) | 1.15% (inactive) |
| Cc1nnc(SC(C(=O)c2ccccc2)c2ccccc2)[nH]c1=O (centres undefined) | 0.641% (inactive) |
| COc1cccc(CN2C(=O)CCC2(C)C(=O)NC2CCCCCC2)c1 (centres undefined) | 1.09% (inactive) |
| COc1cccc2c1OCC(C(=O)NCc1ccc(Cl)cc1Cl)=C2 | -2.22% (inactive) |
| COc1ccc(CCNC(=O)CCC(=O)NC2CCCCC2)cc1OC | 1.39% (inactive) |

| Structure (SMILES) | inhibition |
| --- | --- |
| CC(=O)Nc1ccc(NC(=O)C(C)OC(=O)C2CC(=O)N(CCc3ccccc3)C2)cc1 (centres undefined) | -2.5% (inactive) |
| CC1(C)CC(=O)C(C2=NC(C)(C)Cc3ccccc32)=C(O)C1 | 0.357% (inactive) |
| COc1ccc(-n2nc3c(c2NC(=O)c2ccc(N4C(=O)CCC4=O)cc2)CSC3)cc1 | 2.36% (inactive) |
| Brc1ccc(-c2n(-c3ccccn3)c3ccccc3[n+]2-c2ccccn2)cc1 | 3.32% (inactive) |
| C=CCNC(=S)NNc1ncnc2sc3c(c12)CC(C)(C)OC3 | -1.36% (inactive) |
| Cc1ccc(S(=O)(=O)N2C3C=CC(C3)C2C(=O)O)cc1 (centres undefined) | -7.35% (inactive) |
| O=C(Cn1cnc2c(OCc3ccccc3)ncnc21)NCCCn1ccnc1 | 1.18% (inactive) |
| CC(C)c1ccc(Nc2nnc(SCC(=O)c3nnc(-c4ccccc4)o3)s2)cc1 | 1.49% (inactive) |
| Cc1cc(C(C)(C)C)cc(S(=O)(=O)Nc2ccc(C(=O)O)cc2)c1C | 0.418% (inactive) |
| Cc1ccc(SCC2=NNC(=O)C2)cc1 | 0.0205% (inactive) |
| CC(C)C(NC(=O)c1c(F)cccc1F)C(=O)NCc1ccncc1 (centres undefined) | -1.58% (inactive) |
| Cc1ccc(N(C(=O)c2ccc(S(=O)(=O)N(C)C)cc2)C2C=CS(=O)(=O)C2)cc1 (centres undefined) | 1.14% (inactive) |
| COc1ccc(Cl)cc1NC(=O)CN(C)Cc1ccc(OC)c(OC)c1 | -3.62% (inactive) |
| CCOC(=O)N1CCC(NC(=O)Cn2cc3c(n2)CCCCC3)CC1 | 3.25% (inactive) |
| CCCc1nc2oc3c(=O)[nH]cnc3c2c2c1COC(C)(C)C2 | -0.359% (inactive) |
| CCOC(=O)c1c(NC(C)=O)sc2c(O)c(Br)ccc12 | -0.579% (inactive) |
| Cc1ccc(C)c(NC(=O)COC(=O)CSc2ccccc2)c1 | -0.511% (inactive) |
| CCc1cc2c(=O)c(-c3nc4ccccc4n3C)c(CCCC(=O)O)oc2cc1OC(=O)C(C)(C)C | -1.94% (inactive) |
| O=C(CN1CCOCC1)Nc1c2c(nc3c1CCC3)CCC2 | -2.33% (inactive) |
| O=C(COC(=O)CNC(=O)C1CCCCC1)NCc1ccccc1 | 1.54% (inactive) |
| CCCCc1nc(SCC(=O)Nc2nnc(C(C)C)s2)n[nH]1 | -0.0356% (inactive) |
